Cardiac RTF inh: cardiac RTF calcium desensitization; IANBD-labeled cardiac RTF, Ca2+ fluorescence; inhibition, % at 7.15 µM; actives 0.12% (n = 340,000); AID 493244; P19429+P45379;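 active = inhibition above the mean inhibition of all tested compounds plus 3 SD, cut at about 17% in these data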;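 note: assay run at fixed EC70 calcium of 1.6 mM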
IDE inh: inhibitors of human insulin-degrading enzyme in cells | HEK cells, FAbetaB cleavage, fluorescence polarization | inhibition, % at 5.59 µM | P14735 | actives 0.41% (n = 320,000);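 active = percent inhibition above the average of all tested compounds plus 3 SD, set per screening campaign, cut at about 16% in these data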;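 note: IDE supplied by intact live HEK cells; FP after avidin binding of uncleaved biotin substrate so inhibition keeps polarization high; 0% = DMSO wells and 100% = 60 µM reference IDE inhibitor Ii1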
LANA DNA inh: blocks KSHV LANA C-terminal domain binding to DNA. MBP-C-LANA/FAM-LBS DNA binding, fluorescence polarization. inhibition, % at 9 µM. actives 0.078% (n = 340,000);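 active = highest replicate inhibition at or above 60% at 9 µM, even if other replicates fall short; inactive = all replicates below 60% inhibition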;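 note: 0% = neutral control wells and 100% = 4 µM acridine orange control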
IDE act: activators of human insulin-degrading enzyme in cells; activation, % at 5.96 µM; HEK cells, FAbeta-B cleavage, fluorescence polarization; 0% vehicle, 100% cell-free pure enzyme wells; AID 493087; P14735; actives 0.073% (n = 340,000);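 active = activation above the mean of all tested compounds plus 3 SD, set per screening campaign, cut at about 17% in these data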
Keap1 Nrf2 FP: disrupts human Keap1 binding to Nrf2 peptide; AID 504523; Q14145; inhibition, % at 9.4 µM; actives 0.15% (n = 340,000); Keap1 Kelch-Nrf2 peptide fluorescence polarization, 1536-well; in the data active = inhibition above about 12%;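 note: human Keap1 Kelch domain with fluorescein labeled Nrf2 9mer peptide probe; 0% = neutral control wells and 100% = peptide positive control; higher means more block of Keap1 binding to Nrf2 peptide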
Target sequence (Q14145 whole entry, looked up, the tested form may be a part): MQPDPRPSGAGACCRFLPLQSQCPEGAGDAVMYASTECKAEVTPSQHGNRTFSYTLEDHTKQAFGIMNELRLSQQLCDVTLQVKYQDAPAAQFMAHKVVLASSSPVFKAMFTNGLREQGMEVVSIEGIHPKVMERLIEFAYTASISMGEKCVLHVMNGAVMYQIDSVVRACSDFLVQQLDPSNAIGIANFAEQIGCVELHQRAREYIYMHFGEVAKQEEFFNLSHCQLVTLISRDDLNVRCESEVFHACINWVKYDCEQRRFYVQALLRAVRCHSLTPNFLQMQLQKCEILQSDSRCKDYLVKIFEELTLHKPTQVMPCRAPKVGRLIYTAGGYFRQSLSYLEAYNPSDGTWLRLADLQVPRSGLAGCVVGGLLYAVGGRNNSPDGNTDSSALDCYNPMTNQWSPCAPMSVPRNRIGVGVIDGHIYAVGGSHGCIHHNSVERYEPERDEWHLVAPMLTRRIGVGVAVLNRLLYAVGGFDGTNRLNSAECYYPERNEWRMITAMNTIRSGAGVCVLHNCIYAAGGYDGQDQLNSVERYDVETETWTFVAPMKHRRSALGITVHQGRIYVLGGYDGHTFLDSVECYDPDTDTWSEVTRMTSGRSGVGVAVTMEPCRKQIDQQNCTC
cardiac RTF act: increases calcium sensitivity of human cardiac regulated thin filaments | activation, % at 7.2 µM | AID 493008 | IANBD-labeled TnC RTF fluorescence at EC20 calcium; 0% EC20 calcium, 100% full calcium | actives 0.24% (n = 340,000) | P19429+P45379;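 active = activation above the mean over all tested compounds plus 3 SD, cut at about 30% in these data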;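 note: rise in fluorescence read as greater calcium sensitivity of cardiac thin filaments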
IDE inh confirm: cellular human IDE inhibition, confirmation; shares compounds with IDE inh; AID 435028; actives 51% (n = 1,200); inhibition, % at 5.59 µM; HEK cells, FAbetaB cleavage, fluorescence polarization;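 active = mean inhibition across triplicate wells above the cutoff set by the earlier primary insulin-degrading enzyme screen, cut at about 16% in these data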;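 note: 0% = DMSO wells and 100% = 60 µM reference IDE inhibitor Ii1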
HEK cytotox: kills HEK cells in IDE inhibitor counter-screen; shares compounds with IDE inh; HEK293 cytotoxicity, ATP luminescence; inhibition, % at 5.59 µM; actives 28% (n = 1,200); in the data active = inhibition above about 22%;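 note: 0% = vehicle wells and 100% = reference cytotoxic drug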
FP fluor counter: fluorescence interference counter-screen for IDE inhibitors; FP counterscreen for fluorescent artifacts, IDE probe project; IC50, µM; shares compounds with IDE inh; 30 tested, under 10 active; call rule not given here
Active calls of the source: *; i = inactive; · = no result shown; + = active, no number. In the library only some 0.81% were active in any assay of this set; here they are far more common.

SMILES	Cardiac RTF inh	IDE inh	LANA DNA inh	IDE act	Keap1 Nrf2 FP	cardiac RTF act	IDE inh confirm	HEK cytotox	others
COc1cc(/C=C2\SC(N)=NC2=O)cc(Br)c1O	-13	55*	-3	-41	-5	12	70*	6
CSc1ccc(N2C(=O)NC3(CCCCC3)C2=O)cc1	-4	2	-1	5	0	2	·	·
CC(C)COc1ccc(/C=C2/Sc3ccccc3C2=O)cc1	-12	-7	5	1	5	-1	·	·
Cc1ccc(/C=c2/sc3nnc(-c4ccccc4Cl)n3c2=O)o1	-4	4	1	-3	-3	-1	·	·
COC(=O)c1cc2c(=O)c3ccccc3oc2nc1C	-2	·	1	-1	0	0	·	·
Cc1ccc(NS(=O)(=O)c2cccc(C(=O)O)c2)cc1S(=O)(=O)N1CCOCC1	-5	3	-1	3	2	0	·	·
N#Cc1ccccc1CN1C(=O)S/C(=C/c2cccn2-c2ccc(C(=O)O)cc2)C1=O	3	3	23	3	1	3	·	·
CC(=O)c1sc(N/N=C\c2ccccc2O)nc1C	0	31*	-1	-37	2	5	48*	6
O=C(Nc1ccc(N2CCN(c3ccc(C(F)(F)F)cn3)CC2)nc1)c1cccs1	1	17*	0	-19	-2	-3	7	31*
Nc1ccc(-c2c3ccc(=O)cc-3oc3cc(O)ccc23)c(C(=O)O)c1	i	49*	171*	-13	-17	+	28*	4
Cc1ccccc1C(=O)O/N=C(\N)Cc1cccs1	-2	-4	2	8	-1	-1	·	·
C=CCn1c(COc2ccccc2F)nnc1SCC(=O)c1c[nH]c2ccccc12	1	-3	0	-1	-8	-12	·	·
O=C(Nc1ccc(F)cc1)Nc1ccc(N2CCCC2)c(S(=O)(=O)Nc2ccccc2Cl)c1	-8	9	0	5	0	7	·	·
CC(NC(=O)/C(C#N)=C/c1ccc(C(=O)O)cc1)c1ccccc1 (stereo not drawn)	-8	1	-8	-2	-8	5	·	·
Cc1cccc(C(=O)N(Cc2ccco2)c2c(N)n(Cc3ccccc3)c(=O)[nH]c2=O)c1	1	4	-1	0	-4	1	·	·
c1ccc2c(c1)[nH]c1c(N3CCCC3)ncnc12	3	16*	1	-12	-3	2	10	49*
COc1ccc(OCc2cc(C(=O)N3CCSCC3)no2)c(Cl)c1	-2	18*	0	-15	-6	1	11	12
Nc1c2c(nc3ccn(-c4ccccc4)c(=O)c13)CCCCC2	-11	18*	0	-8	1	-7	19*	15
CCn1c(/C=C/c2c[nH]c3ccccc23)nc2ccccc2c1=O	-4	-7	0	-2	0	-5	·	·
Cc1ccc(NC(=O)Nc2ccnc(-c3cccnc3)n2)cc1	-13	18*	1	-9	-1	3	4	44*
CCCCCCc1cc2cc(-c3nnc(-c4cc(OC)c(OC)c(OC)c4)o3)c(=O)oc2cc1O	·	2	·	·	·	·	·	·
Nc1ccc2c(S(=O)(=O)O)cccc2c1S(=O)(=O)O	-4	·	2	-3	-2	0	·	·
COc1ccc(C2C=C(c3ccc(C)c(C)c3)Nc3ncnn32)c(OC)c1OC (stereo not drawn)	1	-1	-2	-6	-3	14	·	·
COc1cc(/C=C(\C#N)c2nn(CCO)c(N)c2C#N)cc(OC)c1OC	-2	2	-1	3	-3	-2	·	·
Cc1cc(=O)oc2c3c(cc(OCC(=O)NCc4ccncc4)c12)OC(C)(C)CC3	4	22*	-1	-19	0	5	13	24*
SMILES	Cardiac RTF inh	IDE inh	LANA DNA inh	IDE act	Keap1 Nrf2 FP	cardiac RTF act	IDE inh confirm	HEK cytotox	others
Cc1ccc(CNCCCSc2nc(C)cc(C)n2)cc1	-3	10	3	2	-2	-2	·	·
Cc1cccc2cc3c(N)c(C(=O)Nc4ccc(N5CCOCC5)cc4)sc3nc12	-6	-3	2	-14	-1	-1	·	·
COc1c(/C=N/NC(N)=S)c(C)nn1-c1ccccc1	-8	22*	-3	-10	-9	-2	3	11
O=C(CSc1nnc(-c2cccc(Cl)c2)n1Cc1ccco1)Nc1ccc2c(c1)OCCO2	·	·	·	·	·	·	·	·	FP fluor counter=>55
COc1ccccc1NCC(O)COc1ccc(C(C)(C)C)cc1 (stereo not drawn)	0	-3	-1	11	-3	0	·	·
Cc1cc(C)c(C)c(OCCCCN2CCCCC2)c1	-13	0	0	9	3	-1	·	·
COc1cc(/C=C(\C#N)c2[nH]nc(N)c2C#N)cc(OC)c1O	-12	84*	1	-73	-3	0	166*	9
N#CC1=C(N)SC(N)=C(C#N)C1c1cccc(O)c1	-63	20*	3	-9	-78	26	6	10
CSc1ncccc1C(=O)OCC(=O)NC1CCCc2ccccc21 (stereo not drawn)	-1	19*	0	-16	0	-1	0	15
Cc1ccc2nc(-c3ccc(SCC(=O)Nc4ccc5c(c4)OCCO5)nc3)[nH]c2c1	0	8	1	-4	-4	-3	·	·
CCCc1cc(=O)[nH]c(SCC(=O)N(C)C2CCS(=O)(=O)C2)n1 (stereo not drawn)	0	5	0	1	-4	5	·	·
O=C(NCc1ccc(OC(F)(F)F)cc1)c1cccc2c1C(=O)c1ccc(N3CCCC3)cc1S2(=O)=O	-18	9	-1	-1	0	-6	·	·
Clc1ccc2[nH]c3c(N4CCC5(CC4)OCCO5)ncnc3c2c1	·	22*	·	·	·	·	10	60*
CCOC(=O)c1ccc(NC(=O)CCSCCc2ccccn2)cc1	-40	6	1	7	1	-6	·	·
CCOc1ccc(N2C(=O)S/C(=C\c3ccc(O)c(OC)c3)C2=O)cc1	-4	19*	0	-11	2	-3	20*	7
Cc1cc(C)c2c(=O)n(CC(=O)NCCCN3CCOCC3)sc2n1	-7	22*	2	-59	-14	6	20*	4
